# Rows were chosen to be rich in hits. Some 1.5% of all compounds tested hit in one or more screens of this group.
# TrxR1 substrate: qHTS Assay for Substrates of Mammalian Selenoprotein Thioredoxin Reductase 1 (TrxR1): qHTS; purified TrxR1 substrate turnover, NADPH consumption readout; Potency, µM (doses to about 114 µM), for inactives: top-dose activity change, negative = substrate turnover; hit rate 0.01% among 390,000; AID 588456, 2011; further: potency means the concentration at half of the fitted maximal effect; nearly all actives have a fitted effect of over 50% in size
# Target sequence (O89049 whole entry, looked up): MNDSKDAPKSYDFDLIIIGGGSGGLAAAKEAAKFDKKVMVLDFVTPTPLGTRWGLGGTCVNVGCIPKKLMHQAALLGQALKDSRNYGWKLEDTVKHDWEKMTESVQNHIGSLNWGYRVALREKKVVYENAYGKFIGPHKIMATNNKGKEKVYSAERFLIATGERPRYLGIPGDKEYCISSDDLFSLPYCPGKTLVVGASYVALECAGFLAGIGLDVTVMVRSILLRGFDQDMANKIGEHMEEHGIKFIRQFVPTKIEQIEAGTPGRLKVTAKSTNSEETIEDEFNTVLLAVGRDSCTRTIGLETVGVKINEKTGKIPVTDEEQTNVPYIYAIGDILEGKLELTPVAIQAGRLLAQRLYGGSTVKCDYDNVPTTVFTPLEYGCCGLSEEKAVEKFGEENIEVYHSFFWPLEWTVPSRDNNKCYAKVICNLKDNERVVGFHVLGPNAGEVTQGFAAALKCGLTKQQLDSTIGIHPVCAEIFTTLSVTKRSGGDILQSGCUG
#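 Rat TrxR1, dispensed at 90 nM, was prereduced with 400 uM NADPH (final) for 5 min at ~22 deg C, then incubated with compound 15 min before 400 uM selenite. A first-read NADPH fluorescence drop versus no-compound background flagged substrates.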
# GALK inh: qHTS Assay for Inhibitors of Human Galactokinase (GALK); Potency, µM (highest dose often 57.5 µM), without a hit: at the highest dose activity change, negative = inhibition, actives largely listed as inhibitors; Purified GALK, Kinase-Glo residual ATP luminescence; hit rate 0.007% among 270,000; further: potency means the concentration at half of the fitted maximal effect
#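 ATP-depletion format; final 35 uM ATP, 100 uM D-galactose, 5 nM enzyme; pH 8.0 HEPES/Mg2+ buffer; 60 min RT; luminescence read 10 min after detection reagent.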
# Giardia killer: Small Molecules that selectively kill Giardia lamblia: qHTS. Giardia lamblia trophozoite viability. activity change, % at 7.66 µM, hits read low. hit rate 0.15% among 340,000; in the data active means activity change below about -80%; inconclusive means between about -30% and that limit;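 further: parasites exposed to compound for two days anaerobically before the ATP read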
#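 Each well holds 100 Giardia trophozoites and compound. After two days (48 hrs) at 37 deg C in anaerobic conditions, ATP is quantified by luminescence.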
# Coupling enz: qHTS Assay for Inhibitors of Fructose-1,6-bisphosphate Aldolase from Giardia Lamblia: Coupling assay counterscreen; coupling enzyme system counterscreen, AmpLite Red fluorescence; activity change, negative = inhibition, % at 58.2 µM, hits read low; hit rate 0.67% among 290,000; in the data active means activity change below about -30%
#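 Counterscreen of the coupled detection system alone, without aldolase: glyceraldehyde-3-phosphate coupling enzymes plus AmpLite Red readout. Compounds at 57.5 uM final, 10 min RT preincubation, 20 min RT reaction, fluorescence 525/598 nm.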
# TrxR1 inh: qHTS Assay for Inhibitors of Mammalian Selenoprotein Thioredoxin Reductase 1 (TrxR1): qHTS | Thioredoxin reductase 1, cytoplasmic (Rattus norvegicus), O89049 | recombinant rTrxR1, NADPH fluorescence consumption, selenite substrate | Potency, µM (highest dose often 114 µM), without a hit: at the top dose activity change, negative = inhibition, usual class: inhibitors | hit rate 1% among 390,000; further: potency means the concentration at half of the fitted maximal effect; nearly all actives have a fitted effect of over 65% in size
#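 Rat TrxR1 (90 nM in the dispensed reagent) was pre-reduced with 400 uM NADPH for 5 min at room temperature, then incubated with compound for 15 min. After 400 uM selenite was added, NADPH fluorescence (Ex 340/Em 450 nm) was followed for 8 min.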
# PI4K2A block: qHTS for small molecular inhibitors of PI4K2A | Phosphatidylinositol 4-kinase type 2-alpha (Homo sapiens), Q9BTU6 | purified PI4K2A, ADP-Glo luminescence, 1 h; stronger effect = lower value | activity change, negative = inhibition, % at 76.9 µM | hit rate 0.13% among 420,000; in the data active means activity change below about -50%; inconclusive means mostly about -30% to -49%;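 further: -100% = wells without enzyme as full effect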
#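 In this quantitative HTS, ADP production by PI4K2A was quantified luminescently after 1 h at ambient temperature; 100 microM adenosine served as plate-quality control.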
# The depositor's hits bear a star; ? = inconclusive; / = no result shown; [ ] = another dose, or the depositor's remark. Unless noted, the call rests on the fitted dose curve; in most records, active means well fitted curve in the direction sought with a large enough effect; inconclusive means small, poorly fitted or top-dose-only effect, or another doubt; inactive means no such curve, though single readings can be large; an effect the other way counts as inactive or inconclusive. Unless noted, on the % scale 0 is the no-effect control and ±100 the full control effect.
SMILES,TrxR1 substrate,GALK inh,Giardia killer,Coupling enz,TrxR1 inh,PI4K2A block
Cc1ccc(C2=NCCn3c2c2ccccc2[n+]3[O-])cc1,-6%,/,-90*,/,-11%,0
CCOC(=O)c1cnc(-c2ccccc2)[nH]c1=O,-9%,5%,-3,-15,7%,4
Oc1ccc(/C=N/NC(=S)Nc2cccnc2)c(O)c1O,-19%,-2%,10,-63*,?,-3
COC(=O)[C@H](C)NC(=O)[C@@H]1CCCN1C(=O)CNP(=O)(OCc1ccccc1)OCc1ccccc1,/,/,/,/,/,7
c1ccc2c(c1)nc(N1CCOCC1)c1c3ccccc3[nH]c21,1%,0%,-17,-45*,0%,1
CC(C)(C)CC(C)(C)NC(=S)Nc1ccc2nc(-c3ccccn3)c(-c3ccccn3)nc2c1,-1%,-1%,3,-56*,12%,1
CCOC(=O)[C@@]12CCCC=C1N(CCc1ccc(Cl)cc1)C(=O)[C@H]2CC(=O)NCCc1ccccc1OC,/,/,/,/,/,-2
Cc1nn(-c2ccccc2)c2nc(-c3ccncc3)cc(C(=O)NCc3ccco3)c12,1%,0%,-2,0,50µM*,-21
COCCOC(=O)c1c(C)nc(SCC(=O)Nc2ccc(OC)cc2)c(C#N)c1-c1ccco1,-2%,-3%,-12,3,1%,-17
COc1ccc(CN2CCNC(=O)C2CC(=O)N2CCCCO2)cc1OC (centres undefined),4%,-1%,?,-30*,-6%,-4
O=C(CCS(=O)(=O)c1ccccc1)N(CCCN1CCOCC1)c1nc2c(F)cccc2s1,-10%,/,1,/,3.2µM*,6
Cc1ccc(C)c(N2CCN(C(=O)C(C)n3c(C)c4cnn(-c5ccccc5)c(=O)c4c3C)CC2)c1 (centres undefined),-5%,/,/,/,8%,9
COc1cccc(N=Cc2ccc(O)cc2O)c1,1%,-3%,-5,-8,6%,2
Oc1ccc(OCc2ccccc2)cc1,/,/,/,2,/,0
O=c1c(Br)ccc(Br)cc1Br,13%[11.4 µM],/,1,/,0.2µM*,?
CCCCCCOc1ccc(CC(=O)O)cc1,-1%,/,/,/,1%,/
O=c1cc(O)c2c([nH]1)CCC2,6%[0.0914 µM],/,/,/,23%,/
CCC(=O)Nc1cccc(-c2ccc(N3CCC(C)CC3)nn2)c1,-4%,3%,-85*,2,4%,-3
CCOC(=O)C1CCN(Cc2ccccn2)CC1,/,-1%,/,0,/,/
COC(=O)C1=C(C(=O)OC)[C@@H]2N(C)c3ccc(OC)cc3[C@@]23C[C@@H](C(=O)OC)N(S(=O)(=O)c2ccc(C(F)(F)F)cc2)C3=N1,/,/,/,0,/,/
COc1ccc(-c2nn(C)c3sc(C(=O)Nc4cccc(F)c4)cc23)cc1OC,44%[57.1 µM],/,/,/,54%[57.1 µM],4
COc1ccc(C2C=C(c3ccc(C)cc3)Nc3ncnn32)cc1 (centres undefined),75%,-1%,-9,-3,-3%,-3
CN(C)c1ccc(/C=C/c2cc(/C=C/c3ccc(N(C)C)cc3)c3ccccc3n2)cc1,-1%[0.0914 µM],/,/,/,27%,/
COc1cc(C(c2c(C)[nH][nH]c2=O)c2c(C)[nH][nH]c2=O)ccc1OC(=O)c1cccc([N+](=O)[O-])c1,-1%,-1%,-4,-16,2%,-20
COC(=O)c1nn(-c2ccc3c(c2)CCN3C(C)=O)cc1O,487%,13%,-87*,/,62%,-85*
SMILES,TrxR1 substrate,GALK inh,Giardia killer,Coupling enz,TrxR1 inh,PI4K2A block
COc1ccc(C)cc1NC(=O)C1CCN(S(=O)(=O)c2cc(Br)cc3c2N(C(C)=O)CC3)CC1,-5%,/,/,/,-4%,-2
O=C(O)C1Nc2c(Cl)cc(Cl)cc2C2C=CCC12 (centres undefined),4%,4%,13,3,20µM*,-12
Cc1ccc(C)c(-c2nnc(NC(=O)c3ccc([N+](=O)[O-])o3)o2)c1,-19%,/,-85*,/,?,-2
O=S(=O)(NC(=S)NC1CCCCC1)c1ccc(Br)cc1,13%,-4%,-18,9,2.8µM*,1
CCOC(=O)Oc1ccc(CCNC(=O)[C@H](CCSC)NC(C)=O)cc1OC(=O)OCC,/,/,/,/,/,1
CCN(C(=O)CN1CCN(c2ccc(O)cc2)CC1)c1c(N)n(Cc2ccccc2)c(=O)[nH]c1=O,4%,-1%,39,-39*,-2%,-10
Cc1cc2c(cc1CC(=O)c1sccc1S(=O)(=O)Nc1onc(C)c1Cl)OCO2,/,/,/,/,/,-1
CN(C)[C@H]1C(=O)C(C(=O)NCN2CCCC2)=C(O)[C@]2(O)C(=O)C3=C(O)c4c(O)cccc4[C@@](C)(O)[C@H]3C[C@@H]12,/,/,/,-36*,/,/
CCSC(=O)N1CCN(/[N+]([O-])=N/Oc2ccc([N+](=O)[O-])cc2[N+](=O)[O-])CC1,2%,/,/,/,11µM*,/
COc1ccc(-c2cc(C(=O)O)c3ccccc3n2)c(OC)c1,8%[57.1 µM],-3%,-8,6,10%[57.1 µM],-7
Cc1[nH][nH]c(=O)c1C(c1ccc(-c2ccccc2C(=O)O)o1)c1c(C)[nH][nH]c1=O,-16%,?,2,-47*,-24%,0
CN(C)c1cc(N2CCOCC2)nc(C#N)n1,-2%,/,/,/,-2%,/
CCC(=O)N1CCc2cc(Br)cc(S(=O)(=O)N3CCCC(C(=O)Nc4cc(C)ccc4OC)C3)c21 (centres undefined),0%,/,/,/,89µM*,3
Nc1cc([N+](=O)[O-])cc(N)c1N,-12%,/,/,/,-16%,/
O=S(=O)(Nc1c(Br)cc(Br)c2cccnc12)C1CC1,-6%,/,25,/,?,/
COc1ccc2cc3cc(C(=O)NCCC(C)C)oc3nc2c1,60%[57.1 µM],-2%,-2,0,23%[57.1 µM],3
Cc1ccc(-n2ncc3c(N4CCCCC4)ncnc32)cc1,1%[57.1 µM],/,/,/,4%[57.1 µM],-17
Cc1ccc(N/C(C(Cl)=C(Cl)Cl)=C(/Cl)[N+](=O)[O-])c(C)c1,0%,/,-94*,-1,?,-11
COc1cc(/C=C2/C(=O)CNC2=O)ccc1O,-8%,0%,7,-7,?,-4
